Results taken from PMC5540273 (PLoS ONE, 2017).

How the values were obtained:
Conditions in all cases: concentration: 1 μM, replicates: in singlicate; n = 1
DMPK2 = test system: T1, DMPK2
T1 construct: gene CDC42BPG

DMPK = test system: DMPK
DRAK1 = test system: T2, DRAK1
T2 construct: gene STK17A

DRAK2 = test system: T3, DRAK2
T3 construct: gene STK17B

DYRK1A = test system: DYRK1A
DYRK1B = test system: DYRK1B
DYRK2 = test system: DYRK2
EGFR = test system: EGFR
EIF2AK1 = test system: EIF2AK1
EPHA1 = test system: EPHA1
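Note: KINOMEscan kinase panel screen.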

Compound | %Inh (DMPK2) | %Inh (DMPK) | %Inh (DRAK1) | %Inh (DRAK2) | %Inh (DYRK1A) | %Inh (DYRK1B) | %Inh (DYRK2) | %Inh (EGFR) | %Inh (EIF2AK1) | %Inh (EPHA1)
O=C(Nc1n[nH]c2nc(-c3cccs3)c(Br)cc12)C1CCCC1 [SB-743341] | 9% | 5% | 9% | 7% | 24% | 0% | 36% | 1% | 31% | 10%
NS(=O)(=O)c1cccc(N/C=C2\C(=O)Nc3ccc(S(=O)(=O)Cc4c(Cl)cccc4Cl)cc32)c1 [GSK398099] | 18% | 0% | 0% | 0% | 29% | 14% | 9% | 24% | 0% | 12%
COc1cccc(NC(=O)Nc2ccc(C)c(-c3ccc(C(=O)Nc4ccncc4)cc3)c2)c1 [GSK1398474] | 5% | 0% | 0% | 9% | 9% | 43% | 22% | 17% | 7% | 20%
O=C1NC(=O)C(c2ccc(Cl)cc2)=C1Nc1ccc(O)cc1 [SB-340867] | 0% | 0% | 0% | 0% | 1% | 0% | 0% | 5% | 0% | 16%
COc1cccc(CNC(=O)NC2CCN(c3ccnc(Nc4ccc(F)cc4)n3)C2)c1 (stereo not shown) [GSK1379723] | 0% | 0% | 0% | 0% | 39% | 5% | 4% | 21% | 0% | 12%
COc1nccc(-c2c(-c3ccc(F)cc3)ncn2CCCN2CCOCC2)n1 [SB-282852] | 0% | 8% | 0% | 0% | 0% | 61% | 10% | 8% | 8% | 0%
Cc1ccccc1Cn1ccn2c(=O)cc(N3CCOCC3)nc12 [GSK2269905] | 0% | 0% | 0% | 0% | 16% | 0% | 0% | 15% | 8% | 4%
Cc1ccc(NC(=O)Nc2ccccc2F)cc1-c1ccc(C(=O)Nc2ccncc2)cc1 [GSK1398477] | 16% | 3% | 1% | 0% | 26% | 8% | 17% | 24% | 0% | 0%
COc1ccc(CSc2nnc(-c3ccc4ncsc4c3)o2)cc1C(F)(F)F | 0% | 0% | 0% | 3% | 36% | 28% | 0% | 7% | 0% | 0%
COc1ccc(CSc2nnc(-c3ccc4c(c3)CCO4)o2)cc1 | 0% | 0% | 0% | 3% | 0% | 35% | 0% | 0% | 0% | 0%
CC(C)c1cc(-c2ccc3c(N)n[nH]c3c2)nc(N)n1 [GSK2250882] | 0% | 1% | 98.4% | 0% | 28% | 0% | 78% | 17% | 12% | 2%
Cl.Cl.Cl.N#Cc1ccc(CCNc2nccc(-c3cccc(CN4CCNCC4)c3)n2)cc1 [GSK2137462] | 41% | 10% | 0% | 0% | 0% | 0% | 24% | 11% | 2% | 19%
CCn1c(-c2ccccc2)nc2cnccc21 [SB-733416] | 0% | 0% | 32% | 12% | 23% | 0% | 0% | 37% | 0% | 22%
COc1ccc(-c2coc3ccc(-c4nnc(C)o4)cc23)cc1 | 0% | 0% | 0% | 0% | 40% | 0% | 0% | 0% | 0% | 0%
FC(F)(F)c1ccccc1-c1cc(-c2c[nH]nc2-c2ccccn2)ccn1 [GW679396] | 7% | 16% | 14% | 2% | 0% | 13% | 12% | 0% | 0% | 0%
Cc1ccc(NC(=O)Nc2ccccc2)cc1-c1ccc(C(=O)Nc2ccncc2)cc1 [GSK1398471] | 9% | 0% | 9% | 0% | 9% | 0% | 14% | 10% | 0% | 24%
CC(C)c1ccc(O)cc1Nc1ccnc2ccc(C(F)(F)F)cc12 [GW482059] | 0% | 0% | 10% | 0% | 13% | 16% | 8% | 37% | 3% | 6%

Compound | %Inh (DMPK2) | %Inh (DMPK) | %Inh (DRAK1) | %Inh (DRAK2) | %Inh (DYRK1A) | %Inh (DYRK1B) | %Inh (DYRK2) | %Inh (EGFR) | %Inh (EIF2AK1) | %Inh (EPHA1)
c1ccc(-c2ccnc3[nH]ccc23)cc1 [SB-693578] | 0% | 0% | 8% | 0% | 34% | 0% | 19% | 17% | 6% | 25%
CCCCc1nn2ncccc2c1-c1ccnc(NC2CC2)n1 [GW684374] | 0% | 0% | 0% | 0% | 12% | 3% | 6% | 26% | 0% | 11%
CNC(=O)c1ccc(C)c(-n2c(C)cc(OCc3ccc(F)cc3F)c(Br)c2=O)c1 | 0% | 0% | 1% | 0% | 0% | 56% | 0% | 0% | 0% | 5%
CNCc1ccc2nc(NC(=O)c3ccc(C(C)(C)C)cc3)cn2c1 | 0% | 7% | 11% | 24% | 35% | 0% | 6% | 0% | 4% | 4%
Fc1ccc(-c2nc3n(c2-c2ccncc2)CCS3)cc1 [GI98581] | 82% | 16% | 0% | 0% | 15% | 13% | 24% | 32% | 0% | 8%
O=c1cc(N2CCOCC2)nc2n(Cc3cccc(Cl)c3Cl)c3ccccc3n12 [GSK2299009] | 24% | 10% | 3% | 0% | 28% | 15% | 16% | 30% | 24% | 14%
Nc1cccc(-c2ccc3c(N)n[nH]c3c2)n1 [GSK2192730] | 0% | 0% | 68% | 0% | 25% | 21% | 52% | 0% | 0% | 14%
Cc1ccc(NC(=O)c2ccc(Cl)cc2)cc1-c1ccc(C(=O)Nc2ccncc2)cc1 [GSK1398467] | 0% | 0% | 5% | 0% | 4% | 0% | 0% | 33% | 0% | 19%
CC(=O)c1cccc(NC(=O)NC2CCN(c3ccnc(Nc4ccc(F)cc4)n3)C2)c1 (stereo not shown) [GSK1379710] | 6% | 0% | 6% | 0% | 0% | 27% | 17% | 18% | 0% | 7%
COC(=O)c1cccc(NC(=O)NC2CCN(c3ccnc(Nc4ccc(OC)cc4)n3)C2)c1 (stereo not shown) [GSK1379746] | 0% | 0% | 4% | 10% | 11% | 15% | 9% | 31% | 0% | 6%
O=c1cc(N2CCOCC2)nc2n(Cc3ccccc3F)ccn12 [GSK2297428] | 0% | 0% | 0% | 0% | 6% | 0% | 9% | 18% | 0% | 3%
Cc1c(Cn2c3ccccc3n3c(=O)cc(N4CCOCC4)nc23)cccc1C(F)(F)F [GSK2306394] | 0% | 0% | 0% | 0% | 7% | 0% | 14% | 48% | 0% | 0%
Cc1ccc(-c2nc(Nc3ccncc3)c3ccccc3n2)s1 [GSK189015] | 13% | 0% | 5% | 0% | 28% | 3% | 27% | 25% | 0% | 16%
Cn1cncc1-c1cc2c(Nc3ccc(OCc4ccccc4)cc3)ncnc2cn1 [GW281179] | 0% | 0% | 93% | 5% | 19% | 21% | 3% | 100% | 0% | 14%
Cc1c(Cn2c(C)c(C)n3c(=O)cc(N4CCOCC4)nc23)cccc1C(F)(F)F [GSK2328680] | 0% | 0% | 7% | 0% | 4% | 2% | 6% | 11% | 0% | 20%
Nc1ncnc2occ(-c3ccc4c(c3)CCN4C(=O)Cc3cc(F)ccc3F)c12 [GSK2645446] | 51% | 7% | 0% | 0% | 6% | 0% | 0% | 18% | 0% | 11%
Nc1nccc(-c2c(-c3ccc(F)cc3)ncn2C2CCN(Cc3ccccc3)CC2)n1 [SB-219980] | 52% | 0% | 10% | 14% | 0% | 0% | 14% | 10% | 0% | 0%
